The values that follow come from PubChem BioAssay AID485273 (Sanford-Burnham Center for Chemical Genomics, 2010).

The whole screen tested about 330,000 compounds, of which about 1,500 (0.45%) were called active. Only a selection was taken, and actives are over-represented in it overall. A number with no mark means an inactive call. Cut-off read from the data, not from the text of the source: active = inhibition above about 45% (passing the limit was not always enough); inconclusive = no clear call, values can overlap the other calls.

Ubiquitin-conjugating enzyme E2 N (Homo sapiens), sequence (P61088 whole entry, looked up): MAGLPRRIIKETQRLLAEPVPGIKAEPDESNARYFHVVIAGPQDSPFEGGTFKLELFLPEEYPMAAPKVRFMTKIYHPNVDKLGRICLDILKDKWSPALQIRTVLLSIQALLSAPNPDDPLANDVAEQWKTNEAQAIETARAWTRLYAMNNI

The experiment has as its target Ubiquitin-conjugating enzyme E2 N (Homo sapiens) (UniProt P61088). The experiment is described as follows: UBC13 polyubiquitin chain formation inhibitors, primary screen, biochemical, TR-FRET, uHTS (AID 485273). To be noted: at 20 µM, active compounds read high. (In general: In TR-FRET formats the signal depends on donor and acceptor labels being close together.)
For the compound `Cc1cccc2c(=O)n3c(nc12)CCCCC3`, the inhibition – broadly, the relative decrease from the control value, in per cent – is 6.4%. In the case of `O=C(O)CC1(CC(=O)Nc2cccc(C(F)(F)F)c2)CCCC1` it was -1.1%. In the case of `Cc1cccc(NC(=O)c2cccc(S(=O)(=O)N3CCCC3)c2)n1`, the inhibition is 2.6%. `Cc1ccccc1-n1cc(CNC(=O)C2CCC(=O)N(C3CC3)C2)cn1` (stereo unspecified): the inhibition was 8.4%.

For the compound `c1ccc(C[C@H]2CNCCN2CCC23CC4CC(CC(C4)C2)C3)cc1`, the inhibition was 55.8% (active).

On to `CNC(=O)c1sc(Nc2ccc(OCc3ccccc3)cc2)nc1C`, for which the inhibition was 6.9%. The figure for `O=C(COc1ccc(Br)cc1F)NCC1(N2CCCCC2)CCCCC1` is -5.1%; for `O=C(CSc1nnc(C2CC2)n1Cc1ccccc1)Nc1cccnc1Cl` it is -7.4%; for `NC1=NC[C@@H](Cc2ccc(O)cc2)N1CC1CCCCC1` it is 17.3%.

As for `COC(=O)C(C)Oc1ccc2c(-c3cccc([N+](=O)[O-])c3)cc(=O)oc2c1` (stereo unspecified), the inhibition was -16.8%. In the case of `CCOc1ccc(/C=N/NC(N)=S)cc1`, the inhibition was -0.6%. As to `CCOC(=O)c1ccccc1NC(=O)COC(=O)C(Cc1c[nH]c2ccccc12)NC(C)=O` (stereo unspecified), the inhibition is 3.4%.

As for `Cn1c(SCC(=O)C(C)(C)C)nnc1-c1ccccn1`, the inhibition is 2.2%. On to `CCC1=Nc2cc(C(=O)NCCN3CCCC3)ccc2Sc2ccc(C)cc21`, for which the inhibition is 17.6%.

Turning to `O=C1CCNCCN1[C@H](CO)Cc1ccccc1`, the inhibition is -4.8%. In the case of `O=C(NCC(c1cccs1)N1CCOCC1)c1cc(-c2ccccn2)nc2ccccc12` (stereo unspecified) it was 1.9%; in that of `O=C(CCCCCN1C(=O)c2cccc3cccc(c23)C1=O)NCc1ccco1`, 57.4% (active); in that of `CCCCC(=O)Nc1ccc(C(=O)Nc2cc(C(F)(F)F)ccc2Cl)cc1`, -15%.

On to `Cc1cc(C)cc(OCC(=O)NCc2cc(C)nc3ccccc23)c1`, for which the inhibition is 7.7%. In the case of `C=CCN(CC=C)CCOc1ccccc1[N+](=O)[O-]`, the inhibition is 3.5%. On to `Cc1cc(C)nc(N2C(=O)CC(Cc3ccccc3)C2=O)n1` (stereo unspecified), for which the inhibition is -12.4%. The figure for `COc1ccc(C(=O)N(C)CC(O)c2ccccc2)cc1OC1CCN(C(C)=O)CC1` (stereo unspecified) is -0.4%; for `CCN(CC)CCN(C(=O)c1cccc([N+](=O)[O-])c1)c1nc2ccc(OC)cc2s1` it is -0.4%. As for `CC(NCc1nc2ccccc2n1C)C12CC3CC(CC(C3)C1)C2` (stereo unspecified), the inhibition is 22.8%. For the compound `CCN(CC)C(=O)CC(c1ccc2c(c1)OCO2)c1c(OC)cc(OC)c2c(-c3ccccc3)cc(=O)oc12` (stereo unspecified), the inhibition was 8.8%. `CN(C)c1nc(N)nc(Cn2nnc(-c3ccc(C(F)(F)F)cc3)n2)n1`: the inhibition was 4%.

For the compound `COc1ccc(-c2sc3ccccc3c2-c2ccc(OCCN3CCOCC3)cc2)cc1`, the inhibition was 54.3% (active). For `Cc1ccc(N(C(=O)Cc2cccs2)C(C(=O)NCC2CCCO2)c2ccncc2)cc1` (stereo unspecified), the inhibition is -4.7%. Consider `C#CCOCCOCCOCCNc1nc(N2CCN(C(=O)C([C@@H](C)CC)n3cc(C(N)COC(=O)C(F)(F)F)nn3)CC2)nc(N2CCN(C(=O)[C@H](CCCCN)n3cc(C(N)CC(C)C)nn3)CC2)n1` (stereo partly specified), for which the inhibition is 108% (active).

Take `CC(Sc1nnnn1C1CCCCC1)C(=O)O` (stereo unspecified): the inhibition was -4.9%. With `O=C(CCCOc1ccccc1)NCc1ccco1`, the inhibition was 6.4%. The figure for `COc1ccc(N(C(=O)c2snc(C(N)=O)c2N)C(C(=O)NC2CCCC2)c2ccco2)cc1OC` (stereo unspecified) is 80.3% (active); for `FC(F)(F)c1ccnc(Oc2ccc(C3=NCCS3)cc2)c1` it is 7.6%. Turning to `O=C(CN1CCN(c2ccc(O)cc2)CC1)NC1CCCc2ccccc21` (stereo unspecified), the inhibition was 7.1%.

`N#Cc1c(-c2ccc(Cl)cc2)c2c([nH]c1=S)CCCC2`: the inhibition was 47.4% (active). Turning to `COc1ccc(C(CNC(=O)c2cccc(S(=O)(=O)Nc3ccccc3Cl)c2)N2CCOCC2)cc1` (stereo unspecified), the inhibition was 2.8%. As for `COc1ccc2sc(-c3ccccc3OC)c(-c3ccc(OCCN4CCCC4)cc3)c2c1`, the inhibition is 60.6% (active). For `CCN(CC)S(=O)(=O)c1ccc2[nH]c(=O)cc(C(=O)N(C)C3CCS(=O)(=O)C3)c2c1` (stereo unspecified), the inhibition was -6.2%.

Turning to `Cc1cccc(N(C(=O)c2sc(C)nc2C)C(C(=O)NCC2CCCO2)c2ccccc2)c1` (stereo unspecified), the inhibition was 2.5%. In the case of `COc1ccc2sc(-c3ccc(S(C)(=O)=O)cc3)c(C#Cc3cncn3C)c2c1` it was 47.1% (active). On to `Cc1ccccc1C(=O)O`, for which the inhibition is -9%. `COc1ccccc1-c1sc2ccccc2c1-c1ccc(Br)nc1`: the inhibition is 21.7%. The figure for `COc1ccc(-n2nnnc2CNC(=O)c2ccc3ccccc3c2)cc1` is -2.4%. In the case of `CC1CN(C(=O)CCC(=O)NCCCN2CCC(Cc3ccccc3)CC2)c2cc(Cl)ccc2O1` (stereo unspecified) it was 64.4% (active). The figure for `CC(C)NC(=O)C(c1ccc(F)cc1)N(C(=O)CCC(=O)Nc1ccccn1)c1ccccc1F` (stereo unspecified) is 2.6%; for `COc1ccc(/C=N\NC(=O)c2sc(N)nc2C)cc1OC` it is 102% (active); for `CN(C(=O)COC(=O)c1cc(=O)[nH]c2ccccc12)C1CCCCC1` it is 5.6%. Regarding `CC(C)(C)NC(=O)C(c1ccc(Cl)cc1)N(CCO)C(=O)c1snc(C(N)=O)c1N` (stereo unspecified), the inhibition is 5.2%.

As to `c1ccc(-c2ccccc2OCCN2CCCCC2)cc1`, the inhibition is 5.8%.

Turning to `N#CCCn1ncc2ccccc21`, the inhibition is 0.9%. With `CCc1ccc(NC(=O)N[C@H](C(=O)O)C(C)CC)cc1` (stereo partly specified), the inhibition was 10%. In the case of `O=C(Cc1ccc(-n2c(=O)[nH]c3ccccc3c2=O)cc1)N1CCN(c2cccc(Cl)c2)CC1` it was -5.1%. The figure for `CCn1c(CNC(=O)c2cc(OC)c(OC)c(OC)c2)cc2cc(C)ccc21` is 5.6%; for `CN(C)CCCN(C(=O)c1ccc(S(=O)(=O)N2CCCCCC2)cc1)c1nc2ccc(Br)cc2s1` it is 67% (active).

For `C#CCOCCOCCOCCNc1nc(N2CCN(C(=O)[C@H](CCCCN)n3cc(CCC(=O)O)nn3)CC2)nc(N2CCN(C(=O)[C@H](CCCCN)n3cc(CC(C)O)nn3)CC2)n1` (stereo partly specified), the inhibition is 2%.

Turning to `COC(=O)c1cc(-c2cccs2)nc2ccccc12`, the inhibition is 45.2% (active).

`c1ccc(-c2ccc(OCCN3CCOCC3)cc2)cc1`: the inhibition is 7.7%. `COc1ccc(N(C(=O)c2snc(C(N)=O)c2N)C(C(=O)NC2CCCC2)c2ccc(C)o2)c(OC)c1` (stereo unspecified): the inhibition was 12.9%. For the compound `NC(=O)NC(CC(=O)NNC(=O)c1ccccn1)c1ccc(Cl)cc1` (stereo unspecified), the inhibition is 93.2% (active).

On to `O=C(CN1C(=O)CCC1=O)Nc1ccc(S(=O)(=O)N2CCOCC2)cc1`, for which the inhibition was 0.4%. In the case of `CCN1C(=NCC(C)C)N[C@@H](CCc2ccccc2)[C@H](C(=O)NCC(C)C)[C@H]1C` it was 15.8%; in that of `CCCCN(CCCC)CCC(O)c1cc2c(Cl)cc(Cl)cc2c2cc(C(F)(F)F)ccc12` (stereo unspecified), 51.7% (active). In the case of `O=C(N/N=C/c1ccccn1)c1ccc(S(=O)(=O)N2CCCCCC2)cc1` it was -2.2%; in that of `c1ccc(-n2nnnc2-c2cccnc2)cc1`, 16.1%. The figure for `COc1ccc(C(=O)Nc2ccc(-n3nncc3C(C)(C)C)cc2)cc1` is -4.8%; for `O=C(CCn1c(=O)oc2ccccc21)Nc1ccon1` it is -0.5%; for `O=C(Nc1cccnc1Oc1ncnc2cc(Cl)ccc12)c1ccc(F)cc1` it is 2.8%.

Regarding `COc1ccc(C)cc1NC(=S)Nc1ccccc1SC`, the inhibition was -7.3%. With `CCCN1CCn2c3c(c4cc(Br)ccc42)CCCC31` (stereo unspecified), the inhibition was -1.1%. Regarding `O=C(CSc1ccc2nnc(-c3ccccc3)n2n1)N1CCCc2ccccc21`, the inhibition is 8.9%. Consider `CC1CC(C)(C)n2c(O)c(N=NC(N)=S)c3cccc1c32` (stereo unspecified), for which the inhibition is 92.1% (active).

`O=C(CN1CCSCC1)N/N=C/c1ccc(Cl)cc1`: the inhibition is -14.1%. With `Cc1ccc(S(=O)(=O)N(C)c2ccc(OCC(=O)OCC(=O)N(CC#N)c3ccccc3)cc2)cc1`, the inhibition was -0.2%. On to `O=c1c2c(ncn1Cc1ccccc1)nc1n2CCC1`, for which the inhibition was 1.8%. For the compound `CC(=O)c1ccc(NC(=O)c2sc3nc4n(c(=O)c3c2C)CCCCC4)cc1`, the inhibition was -6.8%. For `CC(C)Nc1ccc(-n2nc3ccccc3[n+]2[O-])cc1`, the inhibition is 0.3%. On to `CNc1nccc(-c2ccc(Cl)cc2)c1C#N`, for which the inhibition was 9.5%. Consider `CC(C)(C)Oc1ccccc1Nc1nc(NCCO)nc(N2CCCC2)n1`, for which the inhibition is 8.7%. With `COc1cc2c(cc1OC)CN(C(C)C(=O)Nc1cccc(S(=O)(=O)N3CCOCC3)c1)CC2` (stereo unspecified), the inhibition is -1.1%. For the compound `O=C(OCC1O[C@@H](OC(=O)c2cc(O)c(O)c(O)c2)[C@@H](OC(=O)c2cc(O)c(O)c(O)c2)[C@@H](OC(=O)c2cc(O)c(O)c(O)c2)[C@@H]1OC(=O)c1cc(O)c(O)c(O)c1)c1cc(O)c(O)c(O)c1` (stereo partly specified), the inhibition was 138% (active). The figure for `CCOC(=O)[C@H]1[C@H]2COc3cc(OC)ccc3[C@@H]2N2C(=O)N(c3ccc(Br)cc3)C(=O)[C@@]12C` is -15%; for `COc1cccc(-c2ccc(SCC(=O)N3CCN(c4ccccc4)CC3)nn2)c1` it is -10.5%.

Consider `CCCCNc1nc2c(c(=O)n(C)c(=O)n2C)n1Cc1cccc(OC)c1`, for which the inhibition was 21.5%. Consider `CCCCn1c(N)c(N(CC)C(=O)c2ccccc2C(F)(F)F)c(=O)[nH]c1=O`, for which the inhibition was -4.3%. Regarding `CC1(C)CC(=O)c2sc(N)nc2C1`, the inhibition is -5.4%. Regarding `C#CCOCCOCCOCCNc1nc(N2CCN(C(=O)[C@H](C(C)C)n3cc(CCO)nn3)CC2)nc(N2CCN(C(=O)[C@H]([C@@H](C)CC)n3cc(CCCN=C(N)N)nn3)CC2)n1`, the inhibition was 19.7%. Take `CCN(CC(=O)NCc1cccs1)C(=O)c1cccc(S(=O)(=O)Nc2ccccc2OC)c1`: the inhibition is 49.7% (active). Turning to `COc1ccc(C2=NN(c3nc4ccccc4s3)C(=O)C2)cc1`, the inhibition was -13.1%.

In the case of `C#CCOCCOCCOCCNc1nc(N2CCN(C(=O)[C@H](CCC(=O)O)n3cc(CN)nn3)CC2)nc(N2CCN(C(=O)[C@H](CCC(=O)O)n3cc(CN)nn3)CC2)n1`, the inhibition was 2.2%. With `CC1(C)NC(=O)N(CC(=O)Nc2cc(C(F)(F)F)cc(C(F)(F)F)c2)C1=O`, the inhibition was 0.4%.

Consider `C#CCOCCOCCOCCNc1nc(N2CCN(C(=O)[C@H](CO)n3cc([C@@H](N)C(C)C)nn3)CC2)nc(N2CCN(C(=O)[C@H](CCC(=O)O)n3cc([C@@H](N)[C@H](C)CC)nn3)CC2)n1`, for which the inhibition was 8.2%.

For the compound `C/C(=N\NC(=O)OC(C)(C)C)c1ccc[nH]1`, the inhibition was 0.6%. In the case of `COc1c(O)cc2oc(-c3ccc(O)c(O)c3)cc(=O)c2c1O` it was -3.7%; in that of `O=C(Nc1cccc(C(=O)NC2CC2)c1)c1ccc(F)c(S(=O)(=O)N2CCOCC2)c1`, 3.1%; in that of `CCOc1ccc(C(C(=O)NC2CCCC2)N(C(=O)c2snc(C(N)=O)c2N)C2CCCC2)cc1` (stereo unspecified), 5.2%. Take `CCCc1cc(=O)[nH]c2nnc(SCC(=O)Nc3nnc(SCC)s3)n12`: the inhibition is -15.5%.
